High-throughput results as filed in PubChem BioAssay.
CYP2C9 inh: inhibitors of human CYP2C9 | P11712 | CYP2C9 Supersomes, luciferin-H conversion, luminescence | inhibition, % at 5 µM | actives 20% (n = 96,000) | AID 777;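 active = blocking of liver enzyme CYP2C9 beyond about 50% at 5 µM, limit read from the data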
CYP2C19 inhib: blocks human cytochrome P450 2C19; P33261; CYP2C19 Supersomes, luciferin-H EGE luminescence, 30 min; inhibition, % at 5 µM; actives 21% (n = 96,000); AID 778;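 active = CYP2C19 inhibition above a set limit at 5 µM in the primary screen, cut at about 50% in these data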;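 also: plate controls were negative control wells for no effect and 2.5 mM tranylcypromine positive control for full effect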
Target sequence (P33261 whole entry, looked up): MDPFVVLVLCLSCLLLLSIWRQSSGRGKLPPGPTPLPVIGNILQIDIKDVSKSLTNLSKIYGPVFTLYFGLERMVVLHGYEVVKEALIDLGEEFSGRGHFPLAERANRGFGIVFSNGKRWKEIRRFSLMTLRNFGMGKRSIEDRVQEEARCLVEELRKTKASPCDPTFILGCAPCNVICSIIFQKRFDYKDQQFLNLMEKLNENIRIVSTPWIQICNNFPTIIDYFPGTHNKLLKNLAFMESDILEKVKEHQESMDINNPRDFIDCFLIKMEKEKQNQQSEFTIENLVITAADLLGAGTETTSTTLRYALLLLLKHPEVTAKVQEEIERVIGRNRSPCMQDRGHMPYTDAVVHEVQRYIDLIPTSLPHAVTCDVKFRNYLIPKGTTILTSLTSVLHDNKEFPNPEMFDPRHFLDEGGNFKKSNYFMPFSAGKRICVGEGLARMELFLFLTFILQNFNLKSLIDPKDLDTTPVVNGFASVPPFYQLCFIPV
CYP2C19 act: cytochrome P450 2C19 (human) activation | P33261 | recombinant CYP2C19, luciferin-H EGE luminescence; active compounds read high; 0 = fully inhibited enzyme, 1 = untreated enzyme | activation factor at 5 µM | 96,000 tested, under 10 active | AID 1025;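 active = activation factor of at least 2 at 5 µM in the primary screen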;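 also: 0 = wells with 2.5 mM tranylcypromine and 1 = vehicle-only wells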
Measles CPE: protection of cells from measles virus; Measles virus-infected cells, CPE protection, absorbance; protection (pct of control), % at 4 µM; actives 1.5% (n = 140,000); in the data active = protection mostly above about 24%, no sharp cut-off; inactive = mostly below about 26%
CYP2C9 activ: CYP2C9 (human) activation; P11712; recombinant CYP2C9, luciferin-H conversion, luminescence; active compounds read high; factor 1 = untreated enzyme, 0 = blocked; activation factor at 5 µM; actives 1.4% (n = 96,000); AID 1024;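 active = activation factor of 2 or more for CYP2C9 at a 5 µM dose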;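 also: 0 = sulfaphenazole-blocked wells and 1 = vehicle-only wells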
* hit, by the source's call; i = inactive; · = no result shown. Rows were chosen to be rich in hits. Some 22% of all compounds tested hit in one or more screens of this group.

SMILES	CYP2C9 inh	CYP2C19 inhib	CYP2C19 act	Measles CPE	CYP2C9 activ
COc1cc(OC)cc(C(=O)Nc2ccccc2NC(C)=O)c1	25.5	34.8	0.7	27.6	0.7
O=C(NNC(=S)Nc1ccccc1)c1cccc(Br)c1	62.2*	66.2*	0.3	27.8	0.4
CC(C)(C)OC(=O)N1CCC(c2c(C(=O)O)cnn2-c2ccccc2)CC1	-6.6	-15.7	1.2	31.7*	1.1
COc1cc(C2C(C#N)=C(N)Oc3n[nH]c(C)c32)ccc1OC(=O)c1ccccc1 (configuration not stated)	9.4	-6.6	1.1	15.8	0.9
CC1(C)Cc2ccccc2-c2nnc(SCC(=O)Nc3nc4ccccc4s3)n21	7.0	9.1	0.9	4.7	0.9
CC1CCCCN1S(=O)(=O)c1ccc2c(c1)oc(=O)n2CC(=O)O (configuration not stated)	22.1	10.3	0.9	6.8	0.8
Cc1cccc2cc(COC(=O)c3cccnc3)c(=O)[nH]c12	38.6	51.7*	0.5	9.0	0.6
CCCC(=O)Nc1ccccc1NC(=O)c1cc(OC)c(OC)c(OC)c1	71.2*	1.2	1	3.1	0.3
OC(c1ccccc1)(c1ccc(F)cc1)C(c1ccccc1)N1CCOCC1 (configuration not stated)	4.2	68.7*	0.3	2.3	1
COc1ccc(C2C(C(=O)NCc3ccco3)CCC(=O)N2c2ccc(OC)cc2)cc1 (configuration not stated)	12.3	4.8	1	5.6	0.9
COc1ccc(C(c2nnnn2Cc2ccccc2)N2CCN(c3nc4ccccc4s3)CC2)cc1 (configuration not stated)	62.6*	54.1*	0.5	11.6	0.4
Brc1ccc(-c2nnc3n2-c2ccccc2CC3)cc1	62.6*	86.2*	0.1	6.3	0.4
CCN(C(=O)CN(C)Cc1c(F)cccc1Cl)c1c(N)n(Cc2ccccc2)c(=O)[nH]c1=O	·	·	·	4.5	·
Cc1cc2c3c(c1)C(C)(c1ccccc1)CC(C)(C)N3C(=O)C21C(C#N)=C(N)OC2=C1C(=O)CC(C)(C)C2 (configuration not stated)	59.1*	4.8	1	21.1	0.4
O=C(NC(=S)Nc1ccccc1N1CCOCC1)c1ccc(-c2cccc(Cl)c2)o1	·	·	·	1.5	·
CC(C)c1ccc(NC(=O)c2ccc(Br)o2)cc1	·	·	·	15.1	·
COc1ccc(NS(=O)(=O)c2ccc(O)c(C(=O)OCC(=O)Nc3ccc4c(c3)OCCO4)c2)cc1	·	·	·	5.6	·
COc1ccccc1NC(=O)N(Cc1ccco1)Cc1cc2cc(C)cc(C)c2[nH]c1=O	61.5*	59.8*	0.4	24.8	0.4
COC(=O)C1=C(C)NC(=O)/C1=C\c1cc(C)n(-c2ccccc2C)c1C	3.8	3.6	1	16.2	1
CCOC(=O)COc1ccc(N)cc1CC(NC(C)=O)(C(=O)OCC)C(=O)OCC	25.0	-4.8	1	9.3	0.8
c1ccc(-n2ncc3c(NCc4ccco4)ncnc32)cc1	58.9*	50.1*	0.5	2.3	0.4
Fc1ccc(-c2csc3ncnc(Nc4ccc(N5CCOCC5)cc4)c23)cc1	26.9	35.0	0.7	10.9	0.7
C=CCC1c2cccc(C(=O)OC)c2C(=O)N1c1ccccc1 (configuration not stated)	12.3	37.8	0.6	8.9	0.9
CC1Cc2nc(SCC(=O)NCc3ccco3)n(Cc3ccccc3)c(=O)c2S1 (configuration not stated)	48.3	36.6	0.6	9.4	0.5
CCSc1nnc(NC(=O)CSc2nccn2-c2cccc(C)c2C)s1	69.9*	34.7	0.7	7.2	0.3
SMILES	CYP2C9 inh	CYP2C19 inhib	CYP2C19 act	Measles CPE	CYP2C9 activ
Cc1ccccc1-n1nc(C)c2cc(C(=O)N3CCN(S(=O)(=O)c4ccccc4)CC3)sc21	-9.1	-8.4	1.1	·	1.1
Cc1cccc(-n2nc([N+](=O)[O-])c(=NCc3cccnc3)n2O)c1	34.5	60.0*	0.4	4.8	0.7
COCCN(C(=O)C(C)C)c1nnc(-c2cccc(C)c2)s1	60.8*	48.8	0.5	26.2	0.4
COc1cc(OC)c(-c2nn3c(-c4ccco4)nnc3s2)cc1OC	72.7*	43.6	0.6	5.8	0.3
CC/C(=N\NC(=O)c1ccc(N(C)C)cc1)c1ccccc1	·	·	·	2.2	·
Cc1ccc(S(=O)(=O)NCC(=O)N2CCOCC2)cc1	31.2	27.0	0.7	1.5	0.7
CCN1c2cccc3cccc(c23)S1(=O)=O	i	77.6*	0.2	18.4	6.2*
CCOC(=O)C(=Cc1ccc(-c2ccsc2C(=O)OC)o1)C(=O)OCC	50.0*	34.3	0.7	10.9	0.5
CCOC(=O)C(C)n1nc(C)c2sc3ccccc3c2c1=O (configuration not stated)	·	·	·	29.8	·
COc1ccc(CNC(=O)C(C#N)c2nc3ccccc3nc2N2CCCC2)cc1 (configuration not stated)	24.4	16.5	0.8	4.5	0.8
Cc1snc(SCC(=O)N/N=C(\N)COc2ccc(F)cc2)c1C#N	-6.8	-22.5	1.2	13.6	1.1
COc1ccc(OCC(=O)Nc2ccc(NC(=O)c3ccco3)cc2)cc1	38.5	38.4	0.6	20.0	0.6
Cc1ccc(C(=O)C(NC(=O)c2ccco2)N2CCOCC2)cc1 (configuration not stated)	7.9	31.3	0.7	8.0	0.9
O=C(NCc1ccccc1Cl)c1cnccn1	-2.7	11.1	0.9	14.3	1
CCOC(=O)C(Sc1ncn[nH]1)c1ccccc1 (configuration not stated)	25.9	64.4*	0.4	4.6	0.7
CCC(C)(C)NC(=O)C(c1cccc(OC)c1)N(C(=O)c1ccn[nH]1)c1cccc(OC)c1 (configuration not stated)	22.9	74.3*	0.3	13.9	0.8
CCCCCCNCc1ccc(Br)cc1	1.1	75.4*	0.2	17.6	1
CC(=O)c1ccc(N2CCC(c3cc(-c4ccc(Cl)cc4Cl)n[nH]3)CC2)c([N+](=O)[O-])c1	58.8*	51.2*	0.5	7.9	0.4
COc1ccc(-c2nnc(SCC(=O)NNC(=O)c3ccc(C)cc3)o2)cc1	·	·	·	12.4	·
O=C(NCc1ccc2c(c1)OCO2)C1CCN(S(=O)(=O)c2cccc3nsnc23)CC1	-9.2	0.7	1	4.4	1.1
CCCCn1c(=O)n(CC(=O)Nc2ccc(OC)c(Cl)c2)c(=O)c2c1nc(CO)n2CCC	90.1*	79.4*	0.2	10.1	0.1
CCc1[nH]c(=O)c(C#N)c2c1CSC(C)(C)C2	·	·	·	1.8	·
CCCOc1cccc(OCCSc2nc(C)cc(=O)[nH]2)c1	51.2*	45.7	0.5	15.1	0.5
O=C(c1ccncc1)c1nccn1-c1ccccn1	81.2*	75.2*	0.2	8.6	0.2
Cc1ccc(NC(=O)c2ccc(OC(F)F)cc2)cc1S(=O)(=O)N(C)C	·	·	·	7.2	·
SMILES	CYP2C9 inh	CYP2C19 inhib	CYP2C19 act	Measles CPE	CYP2C9 activ
c1ccc2[nH]c(CN3CCCCCC3)nc2c1	-4.8	63.9*	0.4	4.0	1
Cc1ccc(-c2noc(CN(C(=O)Cc3ccccc3)C(C)C)n2)cc1	77.8*	74.5*	0.3	1.4	0.2
Cc1ccc(NC(C)c2cc(Cl)ccc2O)cc1 (configuration not stated)	98.2*	99.9*	0	14.2	0
O=C(NC(=O)N1CCN(c2ccccc2)CC1)c1ccc(Cl)cc1	·	·	·	8.8	·
Cc1cc(S(=O)(=O)N2CCN(c3ccccc3O)CC2)c(C)s1	30.2	70.8*	0.3	1.8	0.7
C/C(=N\NC(=O)c1ccc(Br)cc1)c1ccccc1	28.3	61.1*	0.4	9.2	0.7
COc1ccc(-c2cc3nc(C)c(CCC(=O)NCc4ccco4)c(C)n3n2)c(OC)c1	·	·	·	18.8	·
